Assay outcomes as filed in PubChem BioAssay.
Rows were chosen to be rich in hits. Some 19% of all compounds tested hit in one or more screens of this group.
IL1B secr inh: blocks inflammasome-driven IL-1 beta release; THP-1 LPS/ATP IL-1B secretion, AlphaLISA, 16 h; stronger effect = lower value; activity change, % at 57.5 µM; actives 4.7% (n = 360,000); AID 743279; in the data active means activity change below about -50%; inconclusive means mostly about -30% to -49%; further: on the % scale 0 is the no-effect control and ±100 the full control effect
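THP-1 cells pretreated 1 hr with compounds (up to 57.5 uM final), then stimulated with LPS (250 ng/mL final) plus ATP (1.25 mM final); secreted IL-1B measured by AlphaLISA after 16 hr, decreased signal indicating inhibition.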
ASM inhibitor: inhibitors of human secretory acid sphingomyelinase. placental ASM, HMU-PC fluorogenic substrate, 60 min. actives 0.006% (n = 340,000). Potency, µM (doses to about 57.5 µM), for inactives: top-dose activity change, negative = inhibition, actives largely listed as inhibitors. P17405; further: potency means the concentration at half of the fitted maximal effect
Target sequence (P17405 47-631 limits assumed): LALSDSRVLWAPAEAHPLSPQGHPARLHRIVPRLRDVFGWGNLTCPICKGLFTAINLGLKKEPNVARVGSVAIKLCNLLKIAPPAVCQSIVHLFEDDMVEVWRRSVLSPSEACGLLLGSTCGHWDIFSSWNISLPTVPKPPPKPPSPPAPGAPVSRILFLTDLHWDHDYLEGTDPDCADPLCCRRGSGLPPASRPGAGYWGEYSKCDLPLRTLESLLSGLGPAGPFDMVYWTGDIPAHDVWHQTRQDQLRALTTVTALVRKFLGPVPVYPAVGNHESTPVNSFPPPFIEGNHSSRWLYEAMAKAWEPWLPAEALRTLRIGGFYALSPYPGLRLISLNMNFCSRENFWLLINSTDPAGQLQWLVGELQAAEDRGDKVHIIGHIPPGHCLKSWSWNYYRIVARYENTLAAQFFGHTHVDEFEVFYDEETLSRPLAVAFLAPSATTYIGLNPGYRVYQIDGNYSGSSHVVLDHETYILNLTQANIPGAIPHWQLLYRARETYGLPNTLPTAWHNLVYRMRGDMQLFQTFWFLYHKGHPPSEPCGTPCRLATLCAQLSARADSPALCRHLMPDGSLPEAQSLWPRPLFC
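Human placenta-derived ASM preincubated with compound 10 min at room temperature, then reacted with 9 uM (final) fluorogenic HMU-PC substrate for 60 min at 37 C. Stop solution raises pH to 10; fluorescence read at Ex 386/Em 447 nm.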
DT40 TDP1 CPT: growth inhibition of DT40 Tdp1-/-;hTDP1 cells with camptothecin (screen for TDP1 inhibitors); chicken DT40 Tdp1-/-;hTDP1 cells + 20 nM CPT, ATP luminescence, 48 h; Potency, µM (series often up to 46.2 µM), inactives show top-dose activity change, negative = growth inhibition, hits mostly inhibitors; actives 12% (n = 420,000); AID 686979; further: potency means the concentration at half of the fitted maximal effect; on the % scale 0 is the no-effect control and ±100 the full control effect; nearly all actives have a fitted effect of over 55% in size
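Cell growth measured by CellTiter-Glo luminescence after a minimum 48 h, 37 C compound exposure with 20 nM CPT in Tdp1-knockout DT40 cells stably expressing hTDP1, seeded 400/well; qHTS titration format.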
DT40 TDP1 no CPT: qHTS for Inhibitors of human tyrosyl-DNA phosphodiesterase 1 (TDP1): qHTS in cells in absence of CPT; AID 686978, 2013; actives 15% (n = 420,000); Potency, µM (doses to about 46.2 µM), for the others: top-dose activity change, negative = growth inhibition, hits mostly inhibitors; DT40 Tdp1-/- hTDP1 cells, no CPT, ATP luminescence, 48 h; further: potency means the concentration at half of the fitted maximal effect; on the % scale 0 is the no-effect control and ±100 the full control effect; nearly all actives have a fitted effect of over 55% in size
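Chicken DT40 Tdp1-/- cells complemented with human TDP1, screened without camptothecin (DMSO vehicle only), 400 cells/well. Compounds pin-transferred, cells incubated at 37 °C for at least 48 hr. Growth read as ATP-dependent luminescence (CellTiter-Glo, 30 min at RT).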
HepG2 tox: counter-screen for TGF-b inhibitors: cytotoxicity in HepG2 cells | HepG2 CAGA-GFP viability, ATP luminescence, 18 h | AID 588856 | actives 0.76% (n = 410,000) | Potency, µM (series often up to 46.1 µM), for the others: at the highest dose activity change, negative = cytotoxicity, hits mostly cytotoxic; further: potency means the concentration at half of the fitted maximal effect
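CellTiter-Glo luminescence gave cytotoxicity after 18 hours at 37 degrees C. The cells were HepG2 CAGA-GFP in 1% FBS DMEM, stimulated with 500 pg/mL TGF-beta after compound addition. %Activity was normalised to no-cell wells (complete cell-killing) and DMSO (no toxicity), and curves were fitted and classified.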
TGFb inhibitor: TGF-b pathway inhibition; HepG2 CAGA-GFP TGF-b/SMAD3 reporter, GFP fluorescence, 18 h; TGF-beta stimulated, 500 pg/mL final; Potency, µM (titrated, usually from 46.1 µM), for the others: top-dose activity, negative = inhibition, actives largely listed as inhibitors; actives 1.2% (n = 410,000); AID 588855; further: potency means the concentration at half of the fitted maximal effect; on the % scale 0 is the no-effect control and ±100 the full control effect; nearly all actives have a fitted effect of over 65% in size
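HEPG2 CAGA-GFP, 1000 cells/well; 2 h settle, 37 C; cpd via pin tool; TGF-b 500 pg/mL final; 18 h, 37 C; GFP imaging ex488/em500-530; %Activity normalised to -TGF-b and +DMSO controls; CRC fit, curve class.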
Active calls of the source: *; u = inconclusive; x = no result shown. Unless noted, the call rests on the fitted dose curve; in most records, active means well fitted curve in the direction sought with a large enough effect; inconclusive means small, poorly fitted or top-dose-only effect, or another doubt; inactive means no such curve, though single readings can be large; an effect the other way counts as inactive or inconclusive.

SMILES	IL1B secr inh	ASM inhibitor	DT40 TDP1 CPT	DT40 TDP1 no CPT	HepG2 tox	TGFb inhibitor
Oc1ccccc1N1CCN(c2ncnc3scc(-c4ccccc4)c23)CC1	u	-5%	u	23µM*	-22%	u
O=C(CCCCCN1C(=O)c2ccccc2C1=O)Nc1ccccc1	4	-1%	2%	-22%	7%	-26%
CCCCCCN1C[C@@H](O)[C@H](n2cc(-c3ccc(F)cc3)nn2)C[C@@H]1c1ccccc1	-16	x	-29%	u	-72%	u
Cc1onc(-c2ccccc2)c1C(=O)NC(=S)NNC(=O)c1ccco1	94	1%	u	16µM*	-22%	u
O=C(Nc1cccc(S(=O)(=O)Nc2ccccc2Cl)c1)c1ccc(N2CCCC2)c([N+](=O)[O-])c1	2	-14%	-2%	-22%	-1%	-2%
C=CCN(c1ccccc1Cl)S(=O)(=O)c1cc(C(=O)N2CCCC2)ccc1Cl	1	4%	u	u	2%	-18%
CCC(c1nnnn1-c1c(C)cccc1C)N1CCN(C/C=C/c2ccccc2)CC1 (centres undefined)	-20	x	6.5µM*	7.3µM*	-12%	u
Cc1ccc(-c2nc3scc(CCNC(=O)Cc4ccc(Cl)cc4)n3n2)cc1	x	x	15µM*	18µM*	-33%	-13%
Cc1cc(C)cc(NC(=O)C(=O)NCCCN2CCCC2=O)c1	-2	x	1%	-2%	-6%	13%
O=C(/C=C/NNC(=O)c1ccccc1)c1ccccc1	37	-2%	0.58µM*	0.82µM*	-17%	-29%
COC(=O)c1ccc2c(C)c(C(C)(C)O)[nH]c2c1	5	61%	-2%	-3%	-2%	-25%
CC1(C)Cc2c(c(-c3ccco3)nc3sc4c(NCCN5CCOCC5)ncnc4c23)CO1	-181*	82%	8.2µM*	21µM*	-9%	-2%
CCNC(=O)N1CCN(C(=O)NCC)CC1	3	4%	-4%	3%	-3%	-11%
O=C(Cn1cnc2onc(-c3ccc(F)cc3)c2c1=O)N1CCN(c2ccccc2F)CC1	x	x	u	u	-11%	-19%
Cc1ccc(S(=O)(=O)CCC(=O)OCC(=O)N(Cc2ccccc2)C(C)C)cc1	3	2%	13%	-2%	-1%	7%
CCCCC#Cc1nc(NC)c2ncn([C@@H]3O[C@@H](CO)[C@H](O)[C@H]3O)c2n1	x	x	-10%	1%	x	x
Cc1cccn2c(=O)c(C=C(C#N)C#N)c(N3CCN(C)CC3)nc12	-15	15%	3%	-18%	-16%	15%
CCc1nc2c(OCC(=O)N3CCOCC3)cccn2c1N(C)C(=O)COc1ccccc1	-12	x	5%	-4%	2%	-3%
COc1cc(NC(=O)CCc2c(C)nc3nc(C)nn3c2C)cc(OC)c1	-19	-5%	-1%	-27%	-3%	u
COC(=O)[C@]12CCCCC=C1N(Cc1ccco1)C(=O)[C@H](CC(=O)NCc1cccs1)C2	3	x	u	23µM*	x	x
Cc1ccc(NCc2cccn2-c2nnc(N3CCCCCC3)s2)cc1	x	x	u	16µM*	-13%	-9%
NC(=O)C1CCN(C2=C(NS(=O)(=O)c3ccc(Cl)cc3)C(=O)c3ccccc3C2=O)CC1	-8	0%	16µM*	u	-110%	11µM*
